Assay outcomes as filed in PubChem BioAssay.
Only some compounds are listed: those with a hit (about 3.5% of all), similar ones and a draw of the others.
MITF primary: blocks human microphthalmia-associated transcription factor; hit rate 0.91% among 650,000; inhibition, % at 2.6 µM; AID 1259374; O75030; AlphaScreen MITF homodimerization, bead proximity signal; in the data active = inhibition above about 50%;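 note: 0% = vehicle wells with protein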
Target sequence (O75030 whole entry, looked up): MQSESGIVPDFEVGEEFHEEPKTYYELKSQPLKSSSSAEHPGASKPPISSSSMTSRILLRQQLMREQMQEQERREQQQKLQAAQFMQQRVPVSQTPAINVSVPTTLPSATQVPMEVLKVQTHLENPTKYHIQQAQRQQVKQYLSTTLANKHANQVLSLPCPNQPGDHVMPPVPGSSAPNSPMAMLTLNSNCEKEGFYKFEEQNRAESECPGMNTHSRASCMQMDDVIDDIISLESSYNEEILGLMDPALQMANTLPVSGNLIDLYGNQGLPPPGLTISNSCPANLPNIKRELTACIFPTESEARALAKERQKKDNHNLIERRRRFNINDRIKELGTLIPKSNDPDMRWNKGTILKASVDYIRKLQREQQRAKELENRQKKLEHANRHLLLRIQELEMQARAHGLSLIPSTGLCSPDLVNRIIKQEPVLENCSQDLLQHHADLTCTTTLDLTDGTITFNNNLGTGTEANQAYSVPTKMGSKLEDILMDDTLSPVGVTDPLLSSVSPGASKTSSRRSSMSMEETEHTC
TEAD-YAP block: TEAD-YAP interaction inhibition | inhibition, % at 9.12 µM | AID 1259422 | hit rate 1.4% among 640,000 | HEK-TIYL cells, TEAD-Gal4/YAP UAS-luciferase luminescence; in the data active = inhibition above about 32%;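 note: 0% = median of test compound wells and 100% = reference inhibitor wells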
GPR151 ag: activators of human GPR151 | Q8TDV0 | PathHunter beta-arrestin GPR151 cells, luminescence | activation, % at 11.2 µM | hit rate 1% among 650,000 | AID 1508602; in the data active = activation above about 4.9%;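 note: 0% = median of compound wells and 100% = cells with positive control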
FBW7 act: human FBW7 E3 ligase activation, primary screen; normalized activity (activation), % at 26.1 µM; AID 1259310; hit rate 0.13% among 650,000; AlphaScreen FBW7–phospho-cyclin E peptide binding, activator screen; Q969H0; in the data active = normalized activity above about 1.9%;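 note: purified mutant Fbw7 with reduced substrate affinity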
Numbers without * were called inactive; nt = not tested or not shown.

SMILES | MITF primary | TEAD-YAP block | GPR151 ag | FBW7 act
CC(=O)Nc1ccc(-c2nnn(CC(=O)Nc3cc(C)cc(C)c3)n2)cc1Cl | -1 | 7 | 0 | 0
O=C(Nc1nonc1-c1nc2ccccc2n1Cc1c(F)cccc1Cl)c1ccccc1Cl | -8 | 65* | 1 | 0
Cc1ccc2nc(-c3ccccc3)[nH]c2c1 | -1 | 51* | -11 | 0
O=C(CN1CCN(c2ccccc2F)CC1)Nc1cc(C(F)(F)F)ccc1Cl | 4 | -1 | 0 | 0
CCc1c(C(=O)NC2CCCc3ccccc32)[nH]c(C)c1C(C)=O (stereo not given) | -7 | 37* | 0 | 0
O=C(CC1C(=O)NCCN1Cc1ccoc1)NCC1(c2ccccc2)CCOCC1 (stereo not given) | 10 | 6 | -1 | 0
Cc1ccc(C(C)C)c(OCC(=O)N/N=C/c2ccc(O)c(O)c2)c1 | 0 | 47* | 1 | 0
CCCN(CCC)CC(O)CN(c1ccc(C)cc1)S(=O)(=O)c1ccccc1 (stereo not given) | 4 | -9 | 2 | 0
O=C(NCC(c1cccs1)N1CCOCC1)c1ccc([N+](=O)[O-])o1 (stereo not given) | 3 | 55* | 1 | 0
COc1cccc(C2CC(c3cccs3)=NN2C(=O)CSc2nnc(CNC(=O)c3ccc([N+](=O)[O-])cc3)n2C)c1OC (stereo not given) | 12 | 0 | -2 | 0
CC(=O)Nc1ccc(Nc2cc(C)nc(Nc3ccccc3)n2)cc1 | 6 | -17 | 0 | 0
COc1ccc(NC(=O)c2sc3nc4cc(C)ccc4cc3c2N)cc1OC | 11 | 1 | 0 | 0
CCOC(=O)CN(C(=O)CCl)c1ccc(F)cc1 | -5 | 77* | 0 | 0
COc1ccccc1OCc1nnc(SCC(=O)N(C)C)o1 | -5 | -8 | 0 | 1
Cc1nc(-c2coc3cc(O)cc(O)c3c2=O)cs1 | -13 | -34 | -5 | 0
O=C(Nc1cccc(I)c1)c1ccc(Cl)c([N+](=O)[O-])c1 | 21 | 33* | -3 | 0
CCC(=O)N1c2ccccc2NC2=C(C(=O)CC(C)(C)C2)C1c1ccc(N(C)C)cc1 (stereo not given) | 2 | 16 | 0 | 0
Brc1cccc(CN2CCC(N3CCCCC3)CC2)c1 | -10 | -5 | 0 | 0
CN(Cc1ccccc1)C1=CC(=[N+]2CCCC2)CC(C)(C)C1 | -3 | 80* | 1 | 0
CCOc1ccc(/C=C2\C(=O)NC(C)=C2C(=O)OC)cc1 | 3 | -10 | 1 | 0
CCOc1cc(NC(=O)c2ccccn2)c(OCC)cc1NC(=O)CC | -7 | -3 | 0 | 0
Cc1c(C(=O)OCCOC(C)C)[nH]c2c1C(=O)CC(c1ccco1)C2 (stereo not given) | 5 | 60* | 0 | 0
O=C1CCCN1CCn1cnc2c(NCCc3ccc(O)cc3)nc(N3CCN(c4ccccn4)CC3)nc21 | 5 | 36* | 0 | 0
O=C(Nc1ccc(Oc2cccnc2)cc1)C1CCN(Cc2cc3ccccc3o2)CC1 | 12 | 44* | -1 | 0
O=C(NCc1nc2ccccc2[nH]1)c1cccc(-c2ccc(N3CCOCC3)nc2)c1 | 3 | 43* | 4 | 0
SMILES | MITF primary | TEAD-YAP block | GPR151 ag | FBW7 act
C=CC(=O)Nc1ccc(Br)c(C)c1 | 4 | 62* | -1 | 0
COc1ccc(COC(=O)C2=C(C)NC3=C(C(=O)CC(C)(C)C3)C2c2ccccc2)cc1 (stereo not given) | 14 | 7 | 0 | 2.6*
OCC1(Cc2cccc(Cl)c2)CCCN(Cc2ccccn2)C1 (stereo not given) | 1 | -1 | -1 | 0
COc1ccc(C2CC(=O)C3=C(C2)NC(C)=C(C(=O)OC(C)C)C3c2ccccc2OC(C)C)cc1 (stereo not given) | 8 | -7 | 0 | 2.4*
O=C(/C=C/Nc1ccc(Cl)cc1)c1ccccc1 | 9 | 35* | -2 | 0
c1ccc(COc2ccc(CN3CCOCC3)cc2)cc1 | -14 | 71* | -4 | 0
Cc1nc2cc(NC(=O)c3ccc4c(c3)OCCO4)ccc2s1 | 7 | 61* | -7 | 0
COc1cc(C(=O)N/N=C/c2ccc(OC)c(OC)c2C(=O)O)cc(OC)c1OC | -5 | 67* | 1 | 0
O=C(Nc1ccc2c(c1)OCO2)c1ccccn1 | -3 | 11 | -10 | 0
c1ccc(-n2cnc3c(NCc4nc5ccccc5[nH]4)nc(Nc4ccc5ncccc5c4)nc32)cc1 | 1 | 16 | -3 | 23*
Cc1ccc(-n2c(C)cc(C(=O)CCl)c2C)cc1 | 2 | -5 | 0 | 0
CCN1/C(=C/c2cc[n+](C)cc2)C=Cc2cc(C)ccc21 | 11 | 81* | 3 | -1
O=C(NC1CCCCC1)c1cccn2c(=O)c3ccccc3nc12 | -9 | 15 | -1 | 0
COc1ccc(-c2cc(C)cc3c2OC(CNC(=O)CC(C)C)C3)nn1 (stereo not given) | 11 | -1 | 0 | 0
COc1ccc(C)cc1NC(=O)NCc1cc(C)n(C)n1 | 0 | 35* | 1 | 0
COc1ccc(Cl)cc1NC(=O)c1ccc(F)cc1 | 16 | 5 | 0 | 2.3*
COc1ccc(C2CC(=O)C3=C(C2)NC(C)=C(C(=O)OC(C)C)C3c2ccccc2F)cc1OC (stereo not given) | 11 | 43* | 0 | 0
CCOC(=O)c1ccc(N2C(=O)C(=O)/C(=C(/O)c3ccc(OC)cc3)C2c2cccc(F)c2)cc1 (stereo not given) | 2 | -5 | 0 | 1
COc1ccc(NCC(O)Cn2c3ccccc3c3ccccc32)cc1 (stereo not given) | 13 | 51* | -1 | 0
Cc1ccc(NS(=O)(=O)c2ccc3c(c2)CCN3C(=O)C2CCC2)cc1F | -1 | -25 | 1 | 0
CCn1c(C)nc2cc(CO)ccc21 | 10 | -6 | 1 | 0
Cc1ccc(C(=O)N/N=C/c2ccc([N+](=O)[O-])o2)cc1 | -1 | 40* | 1 | 0
Cc1ccc(S(=O)(=O)N/N=C/c2ccccc2O)cc1 | -11 | 2 | 1 | 0
O=C(CCC(=O)c1ccccc1)NCCOc1ccccc1 | 7 | 0 | 4 | 0
CC1=C(C#N)C(c2ccc(C)cc2)C2=C(CC(c3ccccc3)CC2=O)N1 (stereo not given) | 2 | 32* | -1 | 0
SMILES | MITF primary | TEAD-YAP block | GPR151 ag | FBW7 act
Cc1ccc2[nH]c3c(c2c1)CCCC3NCc1ccc(Cl)cc1 (stereo not given) | 11 | 43* | 1 | 0
Oc1cccc(-c2cnn3c(NCC4CC4)ccnc23)c1 | -7 | 98* | -1 | 0
CN=c1scc(-c2ccccc2Br)n1/N=C/c1ccc(O)cc1O | 6 | 96* | -3 | 0
O=C1CC(C23CC4CC(CC(C4)C2)C3)=NN1c1ccccc1 | 15 | 33* | 2 | 0
Cc1ccccc1NC(=O)Cn1nnc(C(=O)NCc2cccs2)c1N | -12 | 46* | -1 | 0
Cc1c(S(=O)(=O)N2CCN(c3cccc(C(F)(F)F)c3)CC2)c(=O)n(C)c(=O)n1C | 22 | 6 | -2 | 1
O=C(NC1CCCCCC1)c1cccc(I)c1 | 3 | -46 | 0 | 0
COC(=O)c1ccc(Nc2nccc(-c3ccccc3)n2)cc1 | 6 | -22 | -2 | 0
CNC(=O)/C(=C/c1ccc(Br)cc1)NC(=O)c1ccc([N+](=O)[O-])cc1 | 5 | 7 | -1 | 0
COc1cc(C=O)ccc1OCC(=O)c1ccccc1 | 1 | 60* | -8 | 0
COc1ccccc1C(=O)N/C(=C\c1ccc2c(c1)OCO2)C(=O)NCCCCCC(=O)O | 0 | -3 | 1 | 0
